This is part of a sample that, as a whole, favours compounds with a hit. Of some 83,000 tested, about 20% had one in any assay.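 Percent growth is the endpoint: 0 to 100 indicates growth inhibition (40 means 60% inhibition), 0 means no net growth, and negative values indicate cell death.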 Activity calls are given as the source filed them. How the source made its calls: active means growth percent below 10; inactive means the rest.
Each compound was assayed on SK-MEL-5 melanoma (assay: NCI-60 one-dose screen, 48 h (100 = growth as untreated, 0 = no growth, -100 = all killed)). Conditions: 10 µM unless noted.

SMILES	growth
Cn1c(/C(C#N)=C/c2ccc3ccccc3c2)cc2ccccc21	-26.7% (active)
Cn1cc(-c2nc(-c3c[nH]c4ncccc34)cs2)c2cc(F)ccc21	51.4% (inactive)
CC(=O)N1N=C(c2ccc(C)cc2)CC1c1ccc(Oc2ccc(Br)cc2)cc1 (centres undefined)	91.7% (inactive)
NC1=NN=C2N(N)C(=O)c3cnn(-c4ccccc4)c3N2c2nc(-c3ccccc3)cc(-c3ccccc3)c21	94% (inactive)
Fc1ccc2nc(-c3cc(-c4ccc5c(c4)OCO5)n[nH]3)[nH]c2c1	20.4% (inactive)
CN(C)c1ccc(-c2ccc(-c3ccc(C(=N)N)c(F)c3)s2)cc1	-64.9% (active)
Cc1c(C)c2c(c(C)c1NC(=O)CCCCCCC(=O)O)CCC(C)(CCCC(C)CCCC(C)CCCC(C)C)O2 (centres undefined)	81% (inactive)
Cc1cc(C)nc(NC(N)=NCCc2ccccc2)n1	22% (inactive)
C=C(C)[C@@H]1CC[C@]2(C(=O)O)CC[C@]3(C)[C@H](CC[C@@H]4[C@@]5(C)C/C(=C/c6ccc(OC)cc6)C(=O)C(C)(C)[C@@H]5CC[C@]43C)[C@@H]12	6.21% (active)
COc1ccc2[nH]cc(-c3nc(-c4c[nH]c5ncccc45)cs3)c2c1	48.2% (inactive)
CCc1ccc(-c2ccc(Nc3ccccc3)nn2)cc1S(N)(=O)=O	79.8% (inactive)
Cn1cccc1/C=C1/SC(=S)N(CCc2ccc(O)cc2)C1=O	44.2% (inactive)
CN1CCN(CCOc2ccc(-c3cnc4c(-c5ccccc5F)cnn4c3)cc2)CC1	35% (inactive)
O=c1c(CNc2ccc(S(=O)(=O)Nc3ncccn3)cc2)coc2ccccc12	95.9% (inactive)
Cc1ccc(-c2nc([P+](c3ccccc3)(c3ccccc3)c3ccccc3)c(N3CCOCC3)o2)cc1	-95.5% (active)
O=C1OC(c2ccc(Cl)c(Cl)c2)=C/C1=C/c1cccc([N+](=O)[O-])c1	102% (inactive)
COc1ccccc1-n1cnc(N)c1C(=O)c1cc(OC)c(OC)c(OC)c1	28.5% (inactive)
COc1ccc2c(c1)C/C(=C\c1cc(-c3ccc4c(c3)OCO4)n[nH]1)C2=O	88.5% (inactive)
CN(C)CCCC1(c2ccc(F)cc2)OCc2cc(-c3ccc(C(F)(F)F)nc3)ccc21 (centres undefined)	75.3% (inactive)
O=c1c(CNc2ccc(S(=O)(=O)Nc3nccs3)cc2)coc2ccccc12	98.3% (inactive)

SMILES	growth
Cc1ccc2c(c1)c(-c1nc(-c3c[nH]c4ncccc34)cs1)cn2C	98.8% (inactive)
CC1(C)C(=O)/C(=C\c2ccco2)C[C@]2(C)[C@H]3CC[C@@H]4[C@@H](C(=O)/C=C/c5ccco5)CC[C@@]4(C)[C@]3(C)CC[C@@H]12	-49.9% (active)
Cc1ccc(-c2nc([P+](c3ccccc3)(c3ccccc3)c3ccccc3)c(N3C[C@H]4C[C@H](C3)c3cccc(=O)n3C4)o2)cc1	68% (inactive)
C=C(C)[C@@H]1CC[C@]2(CN)CC[C@]3(C)[C@H](CC[C@@H]4[C@@]5(C)CCC(=O)NC(C)(C)[C@@H]5CC[C@]43C)[C@@H]12	61.6% (inactive)
Nc1c(Cl)cc(N=Nc2ccccc2)cc1Cl	94.3% (inactive)
CC(=O)O[C@H]1CC[C@]2(C)[C@H]3C(=O)C=C4[C@@H]5C[C@](C)(C(=O)N6CCCNCC6)CC[C@]5(C)CC[C@@]4(C)[C@]3(C)CC[C@H]2C1(C)C	90.2% (inactive)
CCCCCC1CCCCN1C(=O)OCC (centres undefined)	116% (inactive)
Cn1cc(-c2nc(-c3c[nH]c4ncccc34)cs2)c2cc(Br)ccc21	91.8% (inactive)
O=C(N/N=C\c1ccccc1O)C1CC1	109% (inactive)
COc1ccc(OCC(CO)N2CCN(c3ccccc3)CC2)cc1 (centres undefined)	104% (inactive)
Cn1cc(-c2nc(-c3c[nH]c4ncccc34)cs2)c2ccccc21	94.2% (inactive)
CC1(C)CC[C@]2(C(=O)Nc3ccccn3)CC[C@]3(C)C(=CC[C@@H]4[C@@]5(C)C/C(=C/c6ccncc6)C(=O)C(C)(C)[C@@H]5CC[C@]43C)[C@@H]2C1	-49.8% (active)
C=C(C)[C@@H]1CC[C@]2(C(=O)O)CC[C@]3(C)[C@H](CC[C@@H]4[C@@]5(C)C/C(=C/c6cccc(I)c6)C(=O)C(C)(C)[C@@H]5CC[C@]43C)[C@@H]12	13.9% (inactive)
Oc1cccc2oc(=S)[nH]c12	105% (inactive)
CC(=O)O[C@H]1CC[C@@]2(C)C(=CC[C@@H]3[C@@H]2CC[C@]2(C)C(=O)N(O)C(=O)C[C@@H]32)C1	98.4% (inactive)
COc1ccc2c(c1)c(-c1nc(-c3c[nH]c4ncccc34)cs1)cn2C	79.4% (inactive)
O=C(O)c1cccc2c1Cc1cc([N+](=O)[O-])ccc1-2	105% (inactive)
CCOc1ccc(NC(=O)c2ccccc2-c2ccccc2C(=O)O)cc1	106% (inactive)
O=c1c2sc3ncc(Br)cc3c2ncn1-c1cccc(Cl)c1	76.2% (inactive)

Reference: PubChem BioAssay (NCI)
